Data on 16 compounds can be found in PubChem BioAssay (NCATS).

Inconclusive results are not listed. The source made the active and inactive calls. Calls come from the whole dose curve; as a rule, active = well fitted curve in the direction sought with a large enough effect; inconclusive = small, poorly fitted or top-dose-only effect, or effect the other way, or another doubt; inactive = no such curve, though single readings can be large or run the other way.

A short description of this assay: qHTS Assay for Identification of Small Molecule Agonists for NFkB Signaling Pathway. (AID 624478).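 Note: compounds tested together with TNF alpha at its EC50 of 10 pM.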 As to conditions: NFkB pathway reporter cell assay, agonist mode, cells co-stimulated with 10 pM TNF alpha; series mostly up to 46.1 µM. Here is the method:
The TNF alpha/NFkB signaling pathway was assayed in NFkB-bla cells (Invitrogen), a ME-180 cervical carcinoma line containing a stably integrated beta-lactamase reporter gene controlled by a NFkB response element. This reporter is induced by TNF alpha at 10 pM EC50 and inhibited by the proteosome inhibitor MG-132 at approximately 100 nM IC50. The assay was screened at the EC50 of TNF alpha activation to identify activators of TNF alpha/NFkB signaling
Cells were trypsinized, washed in assay medium (AM, OPTI MEM with 0.5% fetal bovine serum, 0.1 mM nonessential amino acids, 1 mM sodium pyruvate, 10mM HEPES pH 7.3, 100U/ml penicillin, and 100 ug/ml streptomycin) and plated at 1000 cells/5 uL/well into black clear-bottom 1536 well plates. After an overnight incubation at 37 C and 5% CO2, 23 nL of compound were delivered by a pin tool, 1 uL of TNF alpha (10 pM final concentration in AM) was added and plates were incubated at 37 C for 5 hrs. One uL of LiveBLAzerTM detector mix (Invitrogen) was added, the plates incubated at room temperature for 2 hrs, and fluorescence intensity at 460 and 530 nm emission was measured at 405 nm excitation by an Envision (Perkin Elmer).
For `Cc1cc(SCc2sc(-c3ccc(C(F)(F)F)c(F)c3)nc2C)ccc1OCC(=O)O`, the compound was called inactive.
In the case of `CC(O)(CS(=O)(=O)c1ccc(F)cc1)C(=O)Nc1ccc(C#N)c(C(F)(F)F)c1` (stereo unspecified), the result was inactive.
To `Cn1c(CCCC(=O)O)nc2cc(N(CCCl)CCCl)ccc21` belongs “inactive”; to `O=C(O)C(=O)c1cn(Cc2ccccc2)c2ccc(-c3ccc(OC(F)(F)F)cc3)cc12`, “inactive”.
Turning to `Cc1sc2c(c1C)C(c1ccc(Cl)cc1)=N[C@@H](CC(=O)OC(C)(C)C)c1nnc(C)n1-2`, the result was inactive.
To `CN(C)CCN(C)CCc1ccc(Cl)c(Cl)c1` belongs “inactive”; to `COC1(CS(=O)c2ccccc2)CCN(CCc2c[nH]c3ccc(F)cc23)CC1` (stereo unspecified), “inactive”; to `CC1=C2C[C@@H]3[C@@H](CC=C4C[C@@H](O)CC[C@@]43C)[C@@H]2CC[C@]12O[C@H]1C[C@H](C)CN[C@H]1[C@H]2C`, “inactive”.
Regarding `C[C@@H]1[C@@H](CC(C[C@H]2O[C@@H]3O[C@]4(C)CC[C@@H]5[C@H](C)CC[C@@H]([C@H]2C)[C@@]35OO4)C[S+](=O)([O-])c2ccc(COC(=O)N(C)C)cc2)O[C@@H]2O[C@]3(C)CC[C@H]4[C@H](C)CC[C@@H]1[C@@]24OO3` (stereo partly specified), the compound was called inactive.
On to `CCCCC/C=C\C/C=C\C/C=C\C/C=C\CCCC(=O)NC1CC1`, for which the compound was classed as inactive.
For the compound `CNC(=O)c1ccc(N2C(=S)N(c3ccc(C#N)c(C(F)(F)F)c3)C(=O)C23CCC3)cc1F`, the compound was classed as inactive.
In the case of `CNC(=O)N1N=C(c2ccc(N)cc2)c2cc3c(cc2CC1C)OCO3` (stereo unspecified), the compound was classed as inactive.
To `COC[C@H]1OC(=O)c2coc3c2[C@@]1(C)C1=C(C3=O)C2CCC(=O)[C@@]2(C)C[C@H]1OC(C)=O` (stereo partly specified) belongs “inactive”; to `C[C@@H]1[C@@H](C(=O)C[C@H]2O[C@@H]3O[C@]4(C)CC[C@@H]5[C@H](C)CC[C@@H]([C@H]2C)[C@@]35OO4)O[C@@H]2O[C@]3(C)CC[C@H]4[C@H](C)CC[C@@H]1[C@@]24OO3`, “inactive”.
Regarding `Cn1cc(C2=C(c3cn(C4CCN(Cc5ccccn5)CC4)c4ccccc34)C(=O)NC2=O)c2ccccc21`, the compound was classed as inactive.
On to `COc1ccc(C(=O)c2c(C)n(CCN3CCOCC3)c3ccccc23)cc1`, for which the result was inactive.
